According to PMC7862700, “An all-to-all approach to the identification of sequence-specific readers for epigenetic DNA modifications on cytosine”:

Assays:
Assay in all cases: DAPPL (digital affinity profiling via proximity ligation, sequencing); 10 mM Tris-HCl pH 7.5, 50 mM NaCl, 1 mM DTT, 4% glycerol, room temperature, 30 min; GST-TFs on glutathione beads, 16-mer random dsDNA library, 0.1% formaldehyde crosslink after washing; high values mean tight binding
[1] = biological target: T1, FLI1 (Homo sapiens, UniProt Q01543 1-452); settings: protein: recombinant; tags: N-terminal GST; dsDNA, one strand shown
T1 sequence: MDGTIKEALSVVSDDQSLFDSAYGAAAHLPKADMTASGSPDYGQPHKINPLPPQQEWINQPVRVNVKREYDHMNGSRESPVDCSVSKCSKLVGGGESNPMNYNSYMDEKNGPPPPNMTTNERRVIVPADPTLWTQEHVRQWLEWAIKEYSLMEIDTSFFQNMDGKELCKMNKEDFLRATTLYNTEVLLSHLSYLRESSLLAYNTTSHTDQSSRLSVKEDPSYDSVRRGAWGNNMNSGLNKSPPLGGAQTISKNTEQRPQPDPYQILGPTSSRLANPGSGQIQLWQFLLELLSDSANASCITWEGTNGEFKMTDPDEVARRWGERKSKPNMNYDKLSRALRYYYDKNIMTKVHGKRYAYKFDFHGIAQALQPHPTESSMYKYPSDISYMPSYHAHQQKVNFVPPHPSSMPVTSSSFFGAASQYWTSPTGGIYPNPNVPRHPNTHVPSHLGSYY
Summary of the method: (§1)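 Each value of binding signal is a hexamer's read frequency for a factor divided by the same hexamer's frequency in the tag-only sample. Barcoded, bead-captured GST fusions of human transcription factors made in yeast were pooled with that sample and incubated with 200 nmole of a random double-stranded 16-mer DNA library in Tris/NaCl/DTT/glycerol buffer at room temperature for 30 min. Washing, 0.1% formaldehyde crosslinking, proximity ligation, PCR and Illumina NextSeq500 sequencing followed.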

[2] = biological target: T2, ELK1 (Homo sapiens, UniProt P19419 1-428); settings: protein: recombinant; tags: N-terminal GST; dsDNA, one strand shown
T2 sequence: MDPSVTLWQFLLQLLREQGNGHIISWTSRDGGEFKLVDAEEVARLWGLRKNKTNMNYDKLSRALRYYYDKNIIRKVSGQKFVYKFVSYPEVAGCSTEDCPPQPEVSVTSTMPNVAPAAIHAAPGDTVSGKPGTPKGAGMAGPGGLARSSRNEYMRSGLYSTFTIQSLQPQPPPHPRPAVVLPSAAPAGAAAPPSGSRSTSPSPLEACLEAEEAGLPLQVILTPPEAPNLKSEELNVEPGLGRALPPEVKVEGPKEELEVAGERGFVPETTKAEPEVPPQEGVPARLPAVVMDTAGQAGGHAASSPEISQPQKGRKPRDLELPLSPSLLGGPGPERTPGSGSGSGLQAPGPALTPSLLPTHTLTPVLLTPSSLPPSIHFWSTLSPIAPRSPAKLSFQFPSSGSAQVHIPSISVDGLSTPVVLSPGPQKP
Summary of the method: as §1

[3] = biological target: T3, GABPA (Homo sapiens, UniProt Q06546 1-454); settings: protein: recombinant; tags: N-terminal GST; dsDNA, one strand shown
T3 sequence: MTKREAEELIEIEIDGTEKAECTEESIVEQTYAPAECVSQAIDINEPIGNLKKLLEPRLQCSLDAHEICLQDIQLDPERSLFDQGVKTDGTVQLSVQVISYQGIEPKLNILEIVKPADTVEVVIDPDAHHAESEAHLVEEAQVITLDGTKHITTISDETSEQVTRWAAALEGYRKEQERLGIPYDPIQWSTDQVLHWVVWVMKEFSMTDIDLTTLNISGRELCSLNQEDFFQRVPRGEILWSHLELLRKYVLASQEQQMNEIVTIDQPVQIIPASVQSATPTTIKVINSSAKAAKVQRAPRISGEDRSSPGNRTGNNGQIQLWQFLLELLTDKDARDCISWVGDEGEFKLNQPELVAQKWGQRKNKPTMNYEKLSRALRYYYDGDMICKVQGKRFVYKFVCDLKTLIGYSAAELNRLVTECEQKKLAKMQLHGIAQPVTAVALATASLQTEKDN
Summary of the method: as §1

[4] = biological target: T4, ERG (Homo sapiens, UniProt P11308 1-479); settings: protein: recombinant; tags: N-terminal GST; dsDNA, one strand shown
T4 sequence: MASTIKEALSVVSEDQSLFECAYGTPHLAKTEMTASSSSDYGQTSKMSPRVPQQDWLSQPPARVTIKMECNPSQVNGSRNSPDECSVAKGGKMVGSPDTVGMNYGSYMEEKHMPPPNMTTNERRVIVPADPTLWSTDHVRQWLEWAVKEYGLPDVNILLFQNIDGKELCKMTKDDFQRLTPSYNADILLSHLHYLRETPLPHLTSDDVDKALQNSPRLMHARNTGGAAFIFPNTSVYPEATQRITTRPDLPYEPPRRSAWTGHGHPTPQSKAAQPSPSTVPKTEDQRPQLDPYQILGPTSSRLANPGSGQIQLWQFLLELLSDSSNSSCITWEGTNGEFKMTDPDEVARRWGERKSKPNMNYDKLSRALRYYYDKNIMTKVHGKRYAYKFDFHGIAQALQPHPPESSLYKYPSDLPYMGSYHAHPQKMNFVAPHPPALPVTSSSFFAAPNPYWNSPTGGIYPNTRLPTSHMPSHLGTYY
Summary of the method: as §1

[5] = biological target: ELF1 (Homo sapiens, UniProt P32519 1-619); settings: protein: recombinant; tags: N-terminal GST; dsDNA, one strand shown
Sequence of ELF1 (P32519 whole entry): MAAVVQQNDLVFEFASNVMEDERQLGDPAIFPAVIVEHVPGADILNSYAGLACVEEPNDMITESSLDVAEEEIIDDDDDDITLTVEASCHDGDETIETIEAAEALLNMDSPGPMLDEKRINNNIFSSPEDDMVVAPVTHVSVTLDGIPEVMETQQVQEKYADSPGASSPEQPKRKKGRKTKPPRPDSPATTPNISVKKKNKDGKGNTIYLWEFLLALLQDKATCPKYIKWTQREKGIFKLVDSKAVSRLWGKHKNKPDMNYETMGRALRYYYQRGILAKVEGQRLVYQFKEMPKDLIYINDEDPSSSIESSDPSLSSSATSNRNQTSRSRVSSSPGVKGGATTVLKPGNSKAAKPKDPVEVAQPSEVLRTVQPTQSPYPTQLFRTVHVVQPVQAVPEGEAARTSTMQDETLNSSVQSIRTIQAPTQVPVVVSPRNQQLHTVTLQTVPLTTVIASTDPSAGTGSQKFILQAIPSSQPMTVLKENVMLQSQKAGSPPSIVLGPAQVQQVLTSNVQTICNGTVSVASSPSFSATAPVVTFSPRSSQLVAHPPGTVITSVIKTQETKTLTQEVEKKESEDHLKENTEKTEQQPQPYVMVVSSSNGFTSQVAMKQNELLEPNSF
Summary of the method: as §1

[6] = biological target: T5, EHF (Homo sapiens, UniProt Q9NZC4 1-300); settings: protein: recombinant; tags: N-terminal GST; dsDNA, one strand shown
T5 sequence: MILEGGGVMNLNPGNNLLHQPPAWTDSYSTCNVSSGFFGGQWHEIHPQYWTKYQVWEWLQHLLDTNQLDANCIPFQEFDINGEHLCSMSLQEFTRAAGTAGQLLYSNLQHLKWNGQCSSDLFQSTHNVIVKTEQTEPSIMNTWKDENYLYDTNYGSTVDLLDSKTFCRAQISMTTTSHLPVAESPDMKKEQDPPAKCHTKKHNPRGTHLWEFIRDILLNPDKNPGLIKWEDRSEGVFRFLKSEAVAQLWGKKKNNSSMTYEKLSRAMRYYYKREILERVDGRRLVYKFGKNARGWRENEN
Summary of the method: as §1

[7] = biological target: SPI1 (Homo sapiens, UniProt P17947 1-270); settings: protein: recombinant; tags: N-terminal GST; dsDNA, one strand shown
Summary of the method: as §1

[8] = biological target: SPIB (Homo sapiens, UniProt Q01892 1-262); settings: protein: recombinant; tags: N-terminal GST; dsDNA, one strand shown
Sequence of SPIB (Q01892 whole entry): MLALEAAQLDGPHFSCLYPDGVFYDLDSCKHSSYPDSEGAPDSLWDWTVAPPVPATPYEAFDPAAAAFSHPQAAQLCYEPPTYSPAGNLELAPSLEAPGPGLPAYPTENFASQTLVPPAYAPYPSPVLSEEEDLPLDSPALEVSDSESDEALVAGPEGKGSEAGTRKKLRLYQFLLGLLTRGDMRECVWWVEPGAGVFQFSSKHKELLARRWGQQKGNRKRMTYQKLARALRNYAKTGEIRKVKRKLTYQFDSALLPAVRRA
Summary of the method: as §1

[9] = biological target: T6, ELK3 (Homo sapiens, UniProt P41970 1-407); settings: protein: recombinant; tags: N-terminal GST; dsDNA, one strand shown
T6 sequence: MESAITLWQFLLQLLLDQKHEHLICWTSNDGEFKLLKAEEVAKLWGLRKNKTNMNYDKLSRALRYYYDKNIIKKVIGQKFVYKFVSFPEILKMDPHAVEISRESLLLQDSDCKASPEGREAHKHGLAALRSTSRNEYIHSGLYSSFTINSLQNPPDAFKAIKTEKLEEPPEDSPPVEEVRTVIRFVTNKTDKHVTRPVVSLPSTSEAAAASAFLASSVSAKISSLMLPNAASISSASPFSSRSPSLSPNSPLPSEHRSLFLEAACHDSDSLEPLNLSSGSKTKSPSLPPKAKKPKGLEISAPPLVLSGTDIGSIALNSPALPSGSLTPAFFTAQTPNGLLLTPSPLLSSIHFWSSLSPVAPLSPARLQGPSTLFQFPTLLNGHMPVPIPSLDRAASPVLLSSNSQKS
Summary of the method: as §1

[10] = biological target: T7, FEV (Homo sapiens, UniProt Q99581 1-238); settings: protein: recombinant; tags: N-terminal GST; dsDNA, one strand shown
T7 sequence: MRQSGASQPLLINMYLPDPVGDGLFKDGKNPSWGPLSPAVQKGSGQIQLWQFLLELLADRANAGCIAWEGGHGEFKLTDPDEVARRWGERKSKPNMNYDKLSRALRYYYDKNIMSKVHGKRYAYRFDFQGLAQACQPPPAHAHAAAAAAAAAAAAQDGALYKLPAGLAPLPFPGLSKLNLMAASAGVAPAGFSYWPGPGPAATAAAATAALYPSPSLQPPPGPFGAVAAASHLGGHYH
Summary of the method: as §1

[11] = biological target: ETV5 (Homo sapiens, UniProt P41161 1-510); settings: protein: recombinant; tags: N-terminal GST; dsDNA, one strand shown
Sequence of ETV5 (P41161 whole entry): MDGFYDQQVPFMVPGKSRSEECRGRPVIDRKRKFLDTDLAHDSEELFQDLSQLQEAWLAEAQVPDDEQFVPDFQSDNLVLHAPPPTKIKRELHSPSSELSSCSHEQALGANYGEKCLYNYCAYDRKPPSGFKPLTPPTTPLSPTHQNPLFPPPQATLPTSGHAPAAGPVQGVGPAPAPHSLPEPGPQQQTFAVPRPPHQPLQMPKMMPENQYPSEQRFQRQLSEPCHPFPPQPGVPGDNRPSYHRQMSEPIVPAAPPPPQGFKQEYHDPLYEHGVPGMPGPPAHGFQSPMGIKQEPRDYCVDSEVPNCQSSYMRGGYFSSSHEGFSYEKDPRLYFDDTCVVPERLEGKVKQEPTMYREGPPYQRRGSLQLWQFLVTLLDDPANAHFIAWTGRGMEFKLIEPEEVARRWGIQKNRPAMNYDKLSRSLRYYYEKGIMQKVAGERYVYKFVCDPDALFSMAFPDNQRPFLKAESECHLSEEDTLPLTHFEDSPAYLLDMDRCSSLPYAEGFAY
Summary of the method: as §1

[12] = biological target: HSF1 (Homo sapiens, UniProt Q00613 1-529); settings: protein: recombinant; tags: N-terminal GST; chain copies: 3; dsDNA, one strand shown
Sequence of HSF1 (Q00613 whole entry): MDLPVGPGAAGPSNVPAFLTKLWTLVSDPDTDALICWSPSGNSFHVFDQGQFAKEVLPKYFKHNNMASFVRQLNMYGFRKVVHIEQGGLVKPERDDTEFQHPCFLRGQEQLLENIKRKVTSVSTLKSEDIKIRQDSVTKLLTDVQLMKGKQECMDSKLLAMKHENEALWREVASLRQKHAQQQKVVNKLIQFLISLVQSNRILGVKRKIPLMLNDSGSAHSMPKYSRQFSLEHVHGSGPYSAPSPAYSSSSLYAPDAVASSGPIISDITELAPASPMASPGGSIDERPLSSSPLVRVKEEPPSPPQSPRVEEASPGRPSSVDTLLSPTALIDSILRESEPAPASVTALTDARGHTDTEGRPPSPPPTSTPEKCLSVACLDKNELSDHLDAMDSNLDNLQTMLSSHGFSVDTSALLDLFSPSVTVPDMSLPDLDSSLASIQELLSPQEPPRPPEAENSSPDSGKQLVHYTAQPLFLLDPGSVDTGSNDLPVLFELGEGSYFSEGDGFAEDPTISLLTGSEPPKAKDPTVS
Summary of the method: as §1

[13] = biological target: T8, SPIC (Homo sapiens, UniProt Q8N5J4 1-248); settings: protein: recombinant; tags: N-terminal GST; dsDNA, one strand shown
T8 sequence: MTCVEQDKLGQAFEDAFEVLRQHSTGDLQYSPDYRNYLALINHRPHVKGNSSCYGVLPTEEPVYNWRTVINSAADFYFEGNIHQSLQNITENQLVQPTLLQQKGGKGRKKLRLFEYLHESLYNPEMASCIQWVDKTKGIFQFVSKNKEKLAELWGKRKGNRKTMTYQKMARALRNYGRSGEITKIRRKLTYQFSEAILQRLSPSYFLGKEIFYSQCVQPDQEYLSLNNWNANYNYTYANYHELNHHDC
Summary of the method: as §1

[14] = biological target: ELF4 (Homo sapiens, UniProt Q99607 1-663); settings: protein: recombinant; tags: N-terminal GST; dsDNA, one strand shown
Sequence of ELF4 (Q99607 whole entry): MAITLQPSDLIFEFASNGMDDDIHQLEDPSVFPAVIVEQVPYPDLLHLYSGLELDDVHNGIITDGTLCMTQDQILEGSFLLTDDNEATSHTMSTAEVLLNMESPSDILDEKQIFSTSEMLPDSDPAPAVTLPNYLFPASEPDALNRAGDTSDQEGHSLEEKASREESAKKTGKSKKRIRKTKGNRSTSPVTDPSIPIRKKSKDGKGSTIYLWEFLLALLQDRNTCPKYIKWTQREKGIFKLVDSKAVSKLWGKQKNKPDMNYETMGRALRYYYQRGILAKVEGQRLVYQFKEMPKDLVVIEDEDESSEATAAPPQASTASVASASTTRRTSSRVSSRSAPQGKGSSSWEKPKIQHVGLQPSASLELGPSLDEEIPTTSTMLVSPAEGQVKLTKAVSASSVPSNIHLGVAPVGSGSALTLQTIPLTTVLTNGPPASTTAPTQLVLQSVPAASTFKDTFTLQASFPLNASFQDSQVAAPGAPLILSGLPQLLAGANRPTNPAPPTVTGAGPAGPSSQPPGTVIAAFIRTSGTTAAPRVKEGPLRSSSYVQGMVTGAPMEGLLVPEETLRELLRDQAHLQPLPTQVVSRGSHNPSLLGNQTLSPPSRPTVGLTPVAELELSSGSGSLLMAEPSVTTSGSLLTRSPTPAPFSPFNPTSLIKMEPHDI
Summary of the method: as §1

[15] = biological target: T9, ELK4 (Homo sapiens, UniProt P28324-2 1-405); settings: protein: recombinant; tags: N-terminal GST; dsDNA, one strand shown
T9 sequence: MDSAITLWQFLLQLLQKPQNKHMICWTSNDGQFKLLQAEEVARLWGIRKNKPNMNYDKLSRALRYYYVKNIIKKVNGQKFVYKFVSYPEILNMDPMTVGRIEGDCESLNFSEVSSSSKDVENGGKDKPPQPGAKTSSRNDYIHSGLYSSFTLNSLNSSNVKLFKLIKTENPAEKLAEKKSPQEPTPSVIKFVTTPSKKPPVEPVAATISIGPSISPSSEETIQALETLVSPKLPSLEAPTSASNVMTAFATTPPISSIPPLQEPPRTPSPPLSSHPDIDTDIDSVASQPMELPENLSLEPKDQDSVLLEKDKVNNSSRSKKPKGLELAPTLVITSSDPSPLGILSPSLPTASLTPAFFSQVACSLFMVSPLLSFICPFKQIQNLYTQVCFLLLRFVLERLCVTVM
Summary of the method: as §1

[16] = biological target: T10, ETV2 (Homo sapiens, UniProt O00321 1-342); settings: protein: recombinant; tags: N-terminal GST; dsDNA, one strand shown
T10 sequence: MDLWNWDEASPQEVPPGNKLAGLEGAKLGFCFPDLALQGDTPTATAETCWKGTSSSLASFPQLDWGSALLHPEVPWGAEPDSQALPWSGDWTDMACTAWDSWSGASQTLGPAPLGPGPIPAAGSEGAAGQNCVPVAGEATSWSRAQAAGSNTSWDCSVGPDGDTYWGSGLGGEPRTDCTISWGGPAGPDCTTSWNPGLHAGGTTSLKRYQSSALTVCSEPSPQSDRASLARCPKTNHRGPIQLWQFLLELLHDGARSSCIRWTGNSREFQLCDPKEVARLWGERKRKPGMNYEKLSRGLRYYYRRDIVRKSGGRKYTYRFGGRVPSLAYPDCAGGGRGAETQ
Summary of the method: as §1

[17] = biological target: T11, ELF3 (Homo sapiens, UniProt P78545 1-371); settings: protein: recombinant; tags: N-terminal GST; dsDNA, one strand shown
T11 sequence: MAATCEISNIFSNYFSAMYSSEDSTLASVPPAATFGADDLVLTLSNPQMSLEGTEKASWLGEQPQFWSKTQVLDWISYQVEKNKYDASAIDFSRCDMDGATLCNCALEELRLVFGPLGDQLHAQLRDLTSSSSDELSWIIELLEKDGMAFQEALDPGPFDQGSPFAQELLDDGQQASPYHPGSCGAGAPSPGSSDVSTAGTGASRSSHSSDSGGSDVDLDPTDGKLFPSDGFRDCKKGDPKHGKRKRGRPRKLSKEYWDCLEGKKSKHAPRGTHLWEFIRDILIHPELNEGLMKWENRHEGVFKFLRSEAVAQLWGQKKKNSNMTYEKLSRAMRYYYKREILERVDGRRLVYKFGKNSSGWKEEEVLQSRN
Summary of the method: as §1

[18] = biological target: CRX (Homo sapiens, UniProt O43186 1-299); settings: protein: recombinant; tags: N-terminal GST; dsDNA, one strand shown
Sequence of CRX (O43186 whole entry): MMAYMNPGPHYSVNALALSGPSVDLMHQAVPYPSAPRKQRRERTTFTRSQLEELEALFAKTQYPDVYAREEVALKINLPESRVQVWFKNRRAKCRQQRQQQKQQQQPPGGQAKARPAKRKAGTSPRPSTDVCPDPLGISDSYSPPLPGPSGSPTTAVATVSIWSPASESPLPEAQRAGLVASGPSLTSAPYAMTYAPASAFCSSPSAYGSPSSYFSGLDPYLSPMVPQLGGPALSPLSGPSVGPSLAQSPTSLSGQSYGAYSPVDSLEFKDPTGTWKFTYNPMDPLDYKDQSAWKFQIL
Summary of the method: as §1

[19] = biological target: ETV1 (Homo sapiens, UniProt P50549 1-477); settings: protein: recombinant; tags: N-terminal GST; dsDNA, one strand shown
Sequence of ETV1 (P50549 whole entry): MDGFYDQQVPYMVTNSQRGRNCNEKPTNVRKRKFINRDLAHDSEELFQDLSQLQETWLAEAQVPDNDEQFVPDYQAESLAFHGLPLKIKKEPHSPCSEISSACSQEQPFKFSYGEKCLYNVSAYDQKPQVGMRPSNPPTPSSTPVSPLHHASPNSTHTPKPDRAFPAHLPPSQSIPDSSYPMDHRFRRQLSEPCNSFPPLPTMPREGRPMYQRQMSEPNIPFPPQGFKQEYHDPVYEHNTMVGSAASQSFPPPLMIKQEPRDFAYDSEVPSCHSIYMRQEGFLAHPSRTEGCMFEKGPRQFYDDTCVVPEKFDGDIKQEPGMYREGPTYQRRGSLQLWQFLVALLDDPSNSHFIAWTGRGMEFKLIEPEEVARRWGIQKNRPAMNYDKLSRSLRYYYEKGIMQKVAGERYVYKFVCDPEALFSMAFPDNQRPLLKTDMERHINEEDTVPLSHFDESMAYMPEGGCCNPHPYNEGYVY
Summary of the method: as §1

Sequence: ACTATC
- binding signal [1]: 1.15 fold enrichment (6-mer frequency, TF over GST control)
- binding signal [2]: 1.13 fold enrichment (6-mer frequency, TF over GST control)
- binding signal [3]: 1.17 fold enrichment (6-mer frequency, TF over GST control)
- binding signal [4]: 1.11 fold enrichment (6-mer frequency, TF over GST control)
- binding signal [5]: 1.12 fold enrichment (6-mer frequency, TF over GST control)
- binding signal [6]: 1.14 fold enrichment (6-mer frequency, TF over GST control)
- binding signal [7]: 1.21 fold enrichment (6-mer frequency, TF over GST control)
- binding signal [8]: 1.16 fold enrichment (6-mer frequency, TF over GST control)
- binding signal [9]: 1.07 fold enrichment (6-mer frequency, TF over GST control)
- binding signal [10]: 1.13 fold enrichment (6-mer frequency, TF over GST control)
- binding signal [11]: 1.13 fold enrichment (6-mer frequency, TF over GST control)
- binding signal [12]: 1.13 fold enrichment (6-mer frequency, TF over GST control)
- binding signal [13]: 1.19 fold enrichment (6-mer frequency, TF over GST control)
- binding signal [14]: 1.24 fold enrichment (6-mer frequency, TF over GST control)
- binding signal [15]: 1.2 fold enrichment (6-mer frequency, TF over GST control)
- binding signal [16]: 1.32 fold enrichment (6-mer frequency, TF over GST control)
- binding signal [17]: 1.22 fold enrichment (6-mer frequency, TF over GST control)
- binding signal [18]: 1.15 fold enrichment (6-mer frequency, TF over GST control)
- binding signal [19]: 1.15 fold enrichment (6-mer frequency, TF over GST control)
